Compounds without any hit were thinned out: in the full panel of roughly 83,000, 20% have a hit.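 Interpretation: 100, growth as untreated; towards 0, rising growth inhibition; 0, no net growth; 0 to -100, cell death. Compounds scoring below 10 were considered active.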
Tests used:
Assay in all cases: NCI-60 one-dose screen, 48 h (100 = growth as untreated, 0 = no growth, -100 = all killed)
[1] = test system: NCI-H23 lung; conditions: 10 µM unless noted
[2] = test system: NCI-H226 lung; conditions: 10 µM unless noted
[3] = test system: MDA-MB-231 breast; conditions: 10 µM unless noted
[4] = test system: SF-268 CNS; conditions: 10 µM unless noted
[5] = test system: SF-539 CNS; conditions: 10 µM unless noted
[6] = test system: HCT-15 colon; conditions: 10 µM
[7] = test system: HT29 colon; conditions: 10 µM unless noted
[8] = test system: SNB-75 CNS; conditions: 10 µM unless noted
[9] = test system: PC-3 prostate; conditions: 10 µM unless noted
[10] = test system: SK-MEL-5 melanoma; conditions: 10 µM unless noted
[11] = test system: UACC-62 melanoma; conditions: 10 µM unless noted
[12] = test system: SK-MEL-28 melanoma; conditions: 10 µM unless noted
[13] = test system: SN12C renal; conditions: 10 µM unless noted
[14] = test system: ACHN renal; conditions: 10 µM unless noted
[15] = test system: OVCAR-8 ovarian; conditions: 10 µM unless noted
[16] = test system: OVCAR-3 ovarian; conditions: 10 µM unless noted
[17] = test system: NCI/ADR-RES ovarian; conditions: 10 µM unless noted
[18] = test system: MDA-MB-435 melanoma; conditions: 10 µM unless noted
[19] = test system: MCF7 breast; conditions: 10 µM unless noted
[20] = test system: KM12 colon; conditions: 10 µM unless noted

Measured: growth

O=C1c2ccccc2C(=O)N1[N+](=O)[O-]
inactive: [1] 95.3% | [2] 95.6% | [3] 101% | [4] 104% | [5] 108% | [6] 110% | [7] 102% | [8] 103% | [9] 94.9% | [10] 104% | [11] 96.1% | [12] 112% | [13] 97.2% | [14] 111% | [15] 100% | [16] 106% | [17] 97.9% | [18] 110% | [19] 92.5% | [20] 101%

CN(Cc1cccnc1)N=O
inactive: [1] 96.3% | [2] 92.3% | [3] 103% | [4] 95.5% | [5] 96.8% | [6] 100% | [7] 102% | [8] 85.1% | [9] 95.9% | [10] 103% | [11] 98.3% | [12] 108% | [13] 102% | [14] 103% | [15] 98.6% | [16] 101% | [17] 100% | [18] 103% | [19] 95.9% | [20] 102%

NS(=O)(=O)c1nc[nH]c1[N+](=O)[O-]
inactive: [1] 99.8% | [2] 99.4% | [3] 102% | [4] 103% | [5] 100% | [6] 101% | [7] 93.1% | [8] 92.1% | [9] 86.5% | [10] 101% | [11] 102% | [12] 105% | [13] 102% | [14] 96.9% | [15] 105% | [16] 115% | [17] 102% | [18] 115% | [19] 94.9% | [20] 103%

— PubChem BioAssay (NCI)
